# Source: PubChem BioAssay AID1851 (National Center for Advancing Translational Sciences (NCATS), 2009)
# In all, about 16,000 compounds went through this assay and about 4,000 (25%) were called active. Not shown: some 26% with an inconclusive outcome. A selection follows. A number with no mark means an inactive call. Calls come from the whole dose curve; as a rule, active = well fitted curve in the direction sought with a large enough effect; inconclusive = small, poorly fitted or top-dose-only effect, or effect the other way; inactive = no such curve, though single readings can be large or run the other way.
# Molecular target: Cytochrome P450 2C9 (Homo sapiens) (UniProt P11712)
# Test: Cytochrome panel assay with activity outcomes
# Details: recombinant CYP, pro-luciferin dealkylation, luminescence, p450-cyp2c9; series mostly up to 57.1 µM
# % is set by controls: 0 for no effect and ±100 for the full control effect.
# Chain of Cytochrome P450 2C9 (Homo sapiens) (P11712 whole entry, looked up): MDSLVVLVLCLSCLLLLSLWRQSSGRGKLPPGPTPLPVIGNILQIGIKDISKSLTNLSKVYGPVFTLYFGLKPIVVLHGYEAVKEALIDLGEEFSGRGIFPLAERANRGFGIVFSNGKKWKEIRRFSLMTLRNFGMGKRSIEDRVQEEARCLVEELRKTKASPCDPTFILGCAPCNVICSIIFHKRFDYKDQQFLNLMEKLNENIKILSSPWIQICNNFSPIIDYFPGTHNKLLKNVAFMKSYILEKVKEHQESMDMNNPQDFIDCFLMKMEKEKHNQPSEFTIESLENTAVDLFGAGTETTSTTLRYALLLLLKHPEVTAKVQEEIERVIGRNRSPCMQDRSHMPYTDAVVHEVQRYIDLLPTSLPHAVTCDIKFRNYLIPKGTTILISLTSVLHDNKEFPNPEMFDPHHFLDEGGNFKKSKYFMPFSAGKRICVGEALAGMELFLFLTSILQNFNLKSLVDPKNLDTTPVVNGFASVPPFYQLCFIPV
Structure (SMILES),AC50,"activity, negative = inhibition"
CC1(C)Oc2ccc(C#N)cc2[C@H](N2CCCC2=O)[C@H]1O,inactive,–
COc1ccc(NC(=O)c2cc(S(=O)(=O)N3CCS(=O)(=O)CC3)ccc2Cl)cc1,inactive,–
CN(C)C(=O)c1ccc(-c2cncnc2NCCN2CCOCC2)cc1,–,0.0156% [at 2.29 µM]
COc1cccc(OC)c1OCCNC[C@@H]1COc2ccccc2O1,inactive,–
CO[C@]1(NC(=O)CSCC#N)C(=O)N2C(C(=O)O)=C(CSc3nnnn3C)CS[C@H]21,inactive,–
COc1cc(S(C)=O)ccc1-c1nc2ncccc2[nH]1 (stereo not drawn),inactive,–
CCOC(=O)c1c(-c2ccc(OC)cc2)csc1NC(=O)CCN1C(=O)c2ccccc2C1=O,1.41 µM (active),–
Cc1ccc2c(c1)N(CC(=O)NC1CCC(C)CC1)C(=O)CO2 (stereo not drawn),inactive,–
CC(=O)OC[C@@H]1O[C@H](C/C=N\O[C@@H]2O[C@H](COC(C)=O)[C@@H](OC(C)=O)[C@H](OC(C)=O)[C@H]2OC(C)=O)C=C[C@@H]1OC(C)=O,–,4.96% [at 11.4 µM]
O=[N+]([O-])c1cccc2c(Br)[nH]nc12,inactive,–
Cc1c(Cl)c([N+](=O)[O-])nn1Cc1ccc(C(=O)N/N=C\c2cc(Cl)ccc2O)o1,3.98 µM (active),–
CCCS(=O)(=O)N1CCCC(C(=O)NCCCOC(C)C)C1 (stereo not drawn),inactive,–
COc1cc(/C=C\c2ccc(OC)cc2OC)cc(OC)c1,inactive,–
O=C(O)[C@H](CCc1ccccn1)c1ccccc1,–,-5.61% [at 11.4 µM]
CCC/C=C(\CCC)C(NC(=O)c1ccc(C(=O)OC)cc1)c1ccc(C(=O)OC)cc1 (stereo not drawn),2 µM (active),–
CC(/C=N\NC(=O)Cn1c(C)nc2ccccc21)=C\c1ccccc1,2.82 µM (active),–
CCCC1S/C(=N/N=C/c2ccc(OC)cc2)N(Cc2ccc(OC)cc2)C1=O (stereo not drawn),15.8 µM (active),–
Cc1ccc(C2=NN(S(C)(=O)=O)C(c3cccs3)C2)cc1 (stereo not drawn),11.2 µM (active),–
CN(CC(=O)Nc1ccc(F)c(F)c1)S(=O)(=O)c1cccc2nsnc12,0.355 µM (active),–
CCNCCCNCCCNCCCNCC,inactive,–
Cc1cc(C(=O)NNC(=S)NC(C)c2ccccc2)c2ccccc2n1 (stereo not drawn),3.16 µM (active),–
O=C(NNC(=S)NCc1ccco1)c1ccc(Cl)s1,4.47 µM (active),–
CN1CCN(c2ncc3nc(-c4cc(F)cc(F)c4)c(=O)n(C4CC4)c3n2)CC1,10 µM (active),–
N/N=C1/CC(=O)NC(=O)N1,–,28.1% [at 11.4 µM]
CO[C@H]1COC(=O)C/C=C\[C@H](C)[C@@H](OC)COC(=O)[C@H](Cc2ccccc2)NC(=O)C/C=C\[C@@H]1C,–,-2.12% [at 11.4 µM]

Structure (SMILES),AC50,"activity, negative = inhibition"
COC(=O)[C@@]1(Cc2ccccc2)[C@H]2c3cc(C(=O)N4CCCC4)n(Cc4ccccn4)c3C[C@H]2CN1C(=O)c1ccccc1,0.2 µM (active),–
CCN1CCC[C@H]1CNC(=O)c1cc(S(N)(=O)=O)ccc1OC,inactive,–
Cc1cc([N+](=O)[O-])ccc1NCc1ccccc1,3.55 µM (active),–
CCOC(=O)c1ccc(Nc2nc(-c3cccnc3)nc3ccccc23)cc1,5.01 µM (active),–
COc1ccc(NC(=O)N2CC3(CCN(S(C)(=O)=O)CC3)C2)cc1,inactive,–
COc1ccccc1CN1CC[C@@]2(CCCN(C(=O)c3cccn3C)C2)C1,inactive,–
CN(c1ccccc1)c1ccc(/C=c2\s/c(=C(/C#N)C(=O)C(C)(C)C)n(Cc3ccco3)c2=O)cc1,3.55 µM (active),–
O=C1N=C(N2CCOCC2)S/C1=C\C=C/c1ccccc1,inactive,–
COc1ccc(-c2nc3cnc(N4CCN(C)CC4)nc3n(CCc3ccccc3)c2=O)cc1,inactive,–
C[n+]1ccccc1/C=N\O,inactive,–
Cc1c(C2CCN(CCc3ccccc3)CC2)noc1-c1ccc(Cl)cc1,inactive,–
COC(=O)C1=C(NC(=O)c2cccc(OC)c2)CCS1,11.2 µM (active),–
Cc1c(C)c2c(c(C)c1O)CC[C@@](C)(C(=O)O)O2,inactive,–
Cn1cccc1C(=O)N1CCC2(CC1)CCN(c1ccc(-c3ccccc3)cc1)CC2,inactive,–
C[C@H]1[C@@H](O)[C@@H](C)\C=C/C=C\C=C/C=C\C=C/C=C\C=C/[C@@H](O[C@H]2O[C@@H](C)[C@@H](O)[C@@H](N)[C@@H]2O)C[C@@H]2O[C@](O)(C[C@@H](O)C[C@@H](O)[C@@H](O)CC[C@@H](O)C[C@@H](O)CC(=O)O[C@H]1C)C[C@@H](O)[C@H]2C(=O)O (stereo in doubt),–,-2.12% [at 25.6 µM]
Clc1ccc2c(c1)C=Nc1c(NCc3ccccc3)ncnc1O2,inactive,–
Cc1cc2c(nc1C)CCCN2CC(O)CN1CCCc2nc(C)c(C)cc21,–,-10.8% [at 11.4 µM]
COc1cccc(Cn2c(=O)c(-c3cccs3)nc3cncnc32)c1,2.51 µM (active),–
O=C(Cn1ccc(=O)[nH]c1=O)Nc1ccc(C(=O)O)c(O)c1,–,-4.1% [at 11.4 µM]
Cc1ccc(S(=O)(=O)N2CCN(Cc3ccccc3C(F)(F)F)CC2)cc1,39.8 µM (active),–
CC1(C)Cc2c(sc3nc(SCC(=O)NCc4ccccc4)n(-c4ccccc4)c(=O)c23)CS1,6.31 µM (active),–
N#Cc1c(NC(=O)CCC(=O)O)ccc2ccccc12,–,-7.5% [at 11.4 µM]
COc1ccc(-c2nc3cnc(N4CCN(C)CC4)nc3n(CCC#N)c2=O)cc1,inactive,–
O=C(c1ccc2c(c1)N(Cc1ccc(F)cc1)C(=O)CS2)N1CCOCC1,17.8 µM (active),–
O=C(O)[C@@H](Cc1c[nH]c2ccccc12)C(=O)NO,–,-10.3% [at 11.4 µM]

Structure (SMILES),AC50,"activity, negative = inhibition"
CCNc1ncc2nc(-c3cn(C)c4ccccc34)c(=O)n(CCC#N)c2n1,inactive,–
O=C(OC(C(=O)O)C(OC(=O)c1ccccc1)C(=O)NCc1ccccc1)c1ccccc1 (stereo not drawn),inactive,–
Cc1ccccc1-c1cncnc1NC1CCNCC1,–,1.54% [at 2.29 µM]
CC(=O)Nc1nnc(CCN2CCCCC2)s1,inactive,–
CC[N+](CC)(CC)CCOc1ccc(/C=C\c2ccccc2)cc1,inactive,–
CN1CCC2(CC1)CCN(C(=O)c1cc(C(F)(F)F)cc(C(F)(F)F)c1)CC2,inactive,–
COc1cc2nc(N3CCN(C(=O)[C@@H]4CCCO4)CC3)nc(N)c2cc1OC,inactive,–
NS(=O)(=O)Cc1noc2ccccc12,inactive,–
COc1ccccc1NC(=S)NNC(=O)c1c(Cl)c(C)nn1C,3.55 µM (active),–
O=C(N/N=C/c1cccnc1)c1ccc([N+](=O)[O-])cc1,inactive,–
ON(CCc1ccncc1)Cc1ccccc1,3.98 µM (active),–
N#Cc1cccc(NC(=O)N2CCCC3(CCN(C(=O)c4ccco4)CC3)C2)c1,3.98 µM (active),–
CC(C)CC1NC(=S)N(C2CCCCC2)C1=O (stereo not drawn),17.8 µM (active),–
COc1ccccc1CN1CC[C@@]2(CCCN(C(C)=O)C2)C1,inactive,–
CN(C)C(=N)N=C(N)N,inactive,–
O=C(c1c[nH]c(=O)n(-c2ccccc2)c1=O)N1CCc2ccccc21,inactive,–
Cc1cccc(CNc2cc(-c3cccc(C#N)c3)ncn2)c1,–,3.34% [at 2.29 µM]
O=[N+]([O-])c1ccccc1/C=N/n1c(COc2ccccc2)n[nH]c1=S,3.55 µM (active),–
O[C@@H](c1cc(C(F)(F)F)nc2c(Cl)cc(Cl)cc12)[C@@H]1CCCCN1,–,0.514% [at 11.4 µM]
Fc1cc2nc(-c3ccncc3)[nH]c2cc1F,7.94 µM (active),–
Cc1ccc(C2C(=O)N(C3CCCC3)CC(=O)N2CC2COc3ccccc3O2)cc1 (stereo not drawn),11.2 µM (active),–
O=S(=O)(c1ccccc1)N1CCC2(CCCN(Cc3nccs3)C2)CC1,inactive,–
N=C(N)c1ccc(N=Nc2c(O)ccc3c2[nH]c2ccccc23)cc1,–,-5.45% [at 11.4 µM]
Cc1ccc(CNC(=O)COC(=O)c2cnccn2)cc1,inactive,–
COc1ccc(/C=C(/C(=O)Nc2ccccc2C(=O)NC(C)C)c2ccccc2)cc1,10 µM (active),–

Structure (SMILES),AC50,"activity, negative = inhibition"
O=P(O)(CCc1ccccc1)C(O)c1ccccc1 (stereo not drawn),inactive,–
CS(=O)(=O)N1CCC2(CCCN(C(c3ccccc3)c3ccccc3)C2)CC1,12.6 µM (active),–
[N-]=[N+]=NC[C@@H]1O[C@@H](n2cnc3c(N)ncnc32)[C@@H]2O[C@@H]21,–,2.07% [at 11.4 µM]
CS(=O)(=O)N1CCC[C@@]2(CCN(C(=O)Nc3ccccc3)C2)C1,inactive,–
O=C1c2ccccc2-c2ccc(NC(=O)[C@H]3CCCC[C@@H]3C(=O)O)cc21,–,-10.8% [at 11.4 µM]
Cn1c(CCNC(=O)c2ccccc2Cl)n[nH]c1=S,inactive,–
O/N=C/c1cc(Cl)ccc1OCc1cccc2ccccc12,7.08 µM (active),–
c1ncc(-c2ccoc2)c(NC2CC2)n1,–,5.65% [at 2.29 µM]
Clc1ccc(CSCCc2ccncc2)cc1Cl,0.0794 µM (active),–
COC(=O)C/C=C\[C@@H](C)[C@@H](/C=N\OC[C@@H](O)COCc1ccco1)NS(=O)(=O)c1ccc(C)cc1,–,-14.9% [at 11.4 µM]
CC(C)C(CCNC(=O)CC(Cc1ccccc1)c1ccco1)c1ccco1 (stereo not drawn),2.82 µM (active),–
Cc1cc(N)c2ccccc2[n+]1CCCCCCCCCC[n+]1c(C)cc(N)c2ccccc21,inactive,–
CN(C)c1ccc2nc3c(C(=O)O)cc(=O)c(O)c-3oc2c1,–,-29.4% [at 11.4 µM]
O=S(=O)(c1ccccc1)N1CCC2(CCN(C(c3ccccc3)c3ccccc3)CC2)CC1,0.501 µM (active),–
O=C(NCc1ccccc1)C(c1ccc(F)cc1)N(Cc1ccco1)C(=O)c1ccccn1 (stereo not drawn),15.8 µM (active),–
CCNc1ncc2nc(-c3ccccc3)c(=O)n(CCC#N)c2n1,inactive,–
CC(=O)N1CCC2(CC1)CCN(C(=O)Nc1cccc(F)c1)CC2,inactive,–
N#Cc1cccc(NC(=O)N2CC3(CCN(C(=O)c4cc(C(F)(F)F)cc(C(F)(F)F)c4)CC3)C2)c1,12.6 µM (active),–
CC(C)C[C@H](NC(=O)[C@@H](O)[C@H](N)Cc1ccccc1)C(=O)O,inactive,–
CCN(CC)C(=O)COc1ccc(S(=O)(=O)N2CCOCC2)cc1,inactive,–
O=C1NCC2=C1C(c1ccc(Br)cc1)Nc1ccccc1N2 (stereo not drawn),8.91 µM (active),–
Cc1ccc(NC(=O)c2c(C(F)(F)F)nn(C)c2SCc2cccc(C(F)(F)F)c2)cc1C,0.891 µM (active),–
Nc1nc(Br)c2c(F)cccc2c1-c1ccc(F)cc1,2.51 µM (active),–
